Here are results for 35 compounds from PubChem BioAssay.

The structures appear in SMILES notation. Unmarked numbers belong to inactive results.

A short description of one assay: CREB reporter modulators without forskolin, primary screen, cell-based, PC12, CRE-LacZ reporter, unstimulated (AID 1145). To be noted: no forskolin, luminescence, 4.5 h, higher = more signal, called active from +8 up or from −8 down.
As for `C=C(CCCC)C(=O)CC[C@@H](OC(=O)c1cccnc1)c1ccccc1OCCO`, the z-score was 4.16. Still for that read-out and setting: in the case of `O=C1O[C@@H](c2ccccc2)[C@@H](c2ccccc2)N2[C@@H](c3ccccc3OCCO)[C@]3(C(=O)Nc4ccccc43)[C@@H](C(=O)NC[C@H](O)c3ccccc3)[C@H]12` it was 0.209; in that of `CC(C)(C)OC(=O)CC[C@]1(C(=O)O)N=C(c2ccc(OCCCO)cc2)O[C@H]1c1ccccc1`, -0.986; in that of `C=C(/C=C/CNS(=O)(=O)c1ccc(C)cc1)[C@H](O)[C@H]1CCCN1S(=O)(=O)c1ccccc1[N+](=O)[O-]`, 6.84.

Turning to `CCOC(=O)C1=CC[C@@H](c2ccccc2C(F)(F)F)N(S(=O)(=O)c2ccc(C)cc2)C1`, the z-score was 0.238. In the case of `CN(C)CCCN1C(=O)[C@@]2(c3ccc([N+](=O)[O-])cc3)CC(=O)N(CC34CC5CC(CC(C5)C3)C4)[C@@H]2c2ccc(CO)cc21`, the z-score was -0.0259.

Consider `CN1C2C=C(CCCO)C(C3C(=O)N(C(N)=O)C(=O)C32)C1c1cccs1` (stereo not drawn), for which the z-score was -1.09. With `CCOC(=O)C1=CC[C@@H](c2ccc([N+](=O)[O-])cc2)N(S(=O)(=O)c2ccc(C)cc2)[C@H]1c1ccccc1`, the z-score is 0.182.

A short description of the next assay: CREB reporter modulators under forskolin, primary screen, cell-based, PC12, CRE-LacZ reporter, forskolin-stimulated (AID 1146).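 Also: PC12 cells with 6xCRE LacZ reporter stimulated by forskolin 10 µM; beta-galactosidase reporter signal reflecting CREB driven transcription.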 To be noted: luminescence, 4.5 h, higher = more signal, called active from +8 up or from −8 down.
As to `O=C1OCC=C[C@H]2OC34C=CCN(c5ccc(Cl)cc5)C(=O)[C@H]3N(CCCCCO)C(=O)[C@@H]4[C@@H]12` (stereo partly drawn), the z-score was 0.168. In the case of `CC(C)(C)OC(=O)CC[C@]1(C(=O)NCCN2CCOCC2)N=C(c2ccc(OCCCO)cc2)O[C@H]1c1ccccc1N=[N+]=[N-]`, the z-score was -0.55. Still for that read-out and setting: next, `COC(=O)C1(Cc2ccccc2)C=C2C(=C(c3ccccc3)C(=O)C2C)CN1` (stereo not drawn): 0.465.

With `COc1cc(CO)cc(I)c1O[C@H]1C=C(C(=O)NCCO)C[C@@H](N(CC2CCCCC2)C(=O)c2ccc(C(F)(F)F)cc2)[C@@H]1O`, the z-score is -1.22. For `COc1ccc([Si](C)(C)[C@H]2[C@H](CCn3cc(CCO)nn3)O[C@@]3(C(=O)N(Cc4ccc(N5C(=O)c6cccc7cccc5c67)cc4)c4ccccc43)[C@@H]2C)cc1`, the z-score was -0.213. The same measure, in the same setting: next, `CC=CC(O)C1C=CC2C(=O)N(C)C(=O)C2N1Nc1ccc([N+](=O)[O-])cc1[N+](=O)[O-]` (stereo not drawn): 0.71; `COCCCNC(=O)[C@]1(Cc2ccccc2N=[N+]=[N-])N=C(c2ccc(OCCCO)cc2)O[C@@H]1c1ccccc1N=[N+]=[N-]`: -1.98; `[N-]=[N+]=NCc1ccccc1C[C@@]1(C(N)=O)N=C(c2ccc(OCCCO)cc2)O[C@@H]1c1ccccc1CN=[N+]=[N-]`: 0.161. The same measure, in the same setting: in the case of `O=C1NC(=O)C2C1C=CC(C(O)c1ccc3c(c1)OCO3)N2Nc1ccccn1` (stereo not drawn) it was 0.689; in that of `O=C1C[C@]2(c3ccc([N+](=O)[O-])cc3)C(=O)N(Cc3ccccc3)c3cc(CO)ccc3[C@H]2N1CC12CC3CC(CC(C3)C1)C2`, 0.245; in that of `COc1cc2c(cc1OC)CN(C(=O)[C@H]1[C@@H]3C(=O)O[C@@H](c4ccccc4)[C@@H](c4ccccc4)N3[C@@H](c3ccc(OCCO)cc3)[C@]13C(=O)Nc1ccc(C#CCCO)cc13)CC2`, -0.48. Still for that read-out and setting: next, `CC(C)NC(=O)[C@@]1(C)c2ccccc2C(=O)N(C(C)C)[C@H]1c1ccc(CO)cc1`: 0.626. Regarding `C=CCC(OC(C)=O)[C@@H]1[C@@H](N(Cc2cc3ccccc3o2)C(=O)Cc2ccc(F)cc2)c2cc(OCCCO)ccc2N1C(=O)c1ccc2ccccc2n1` (stereo partly drawn), the z-score was 0.0063.

Regarding `O=C1O[C@@H](c2ccccc2)[C@@H](c2ccccc2)N2[C@@H](c3ccc(O)cc3)[C@]3(C(=O)Nc4ccc(C#CCCO)cc43)[C@@H](C(=O)Nc3nc4ccccc4s3)[C@H]12`, the z-score is 1.93.

Turning to `C=C(CCCC)/C(=C/C[C@@H](OC(C)=O)c1ccc(CO)o1)c1cc(C(=O)OC)ccc1OC`, the z-score is 2.34. Same read-out and setting: in the case of `O=C1OC[C@@H](c2ccccc2)N2CC(/C=C/c3ccccc3)=CC12` (stereo partly drawn) it was -1.57; in that of `CCOC(=O)[C@H]1C/C=C/C[C@H](C(=O)OCC)C(=O)O[C@H]2[C@@H](OC)O[C@H](CO)[C@@H](OC(=O)CCc3ccccc3)[C@@H]2OC1=O`, -0.0955. Same read-out and setting: in the case of `[N-]=[N+]=Nc1ccccc1C[C@@]1(C(=O)O)N=C(c2ccc(OCCCO)cc2)O[C@@H]1c1ccccc1` it was -0.218; in that of `CC(C)(C)N1CC=CC23O[C@@H]4C=CCOC(=O)[C@@H]4[C@H]2C(=O)N(CCCO)[C@@H]3C1=O` (stereo partly drawn), 0.0029; in that of `COC1(C)CN(Cc2ccccc2Br)[C@H](/C=C/c2ccccc2)[C@H](Cc2ccccc2)O1` (stereo partly drawn), 0.874.

On to `O=C(N1CCCCC1)[C@@]1(Cc2ccccc2)COC(c2ccc(OCCCO)cc2)=N1`, for which the z-score was -0.628.

On to `COC(=O)[C@@]1(Cc2ccc(F)cc2)[C@H]2c3cc(C(=O)N4CCCC4)n(CCc4c[nH]c5ccc(OC)cc45)c3C[C@H]2CN1C(=O)c1ccccc1`, for which the z-score is -0.556. The same measure, in the same setting: in the case of `[N-]=[N+]=Nc1ccccc1[C@@H]1OC(c2ccc(OCCCO)cc2)=N[C@]1(CCS(=O)(=O)c1ccccc1)C(=O)NCCN1CCOCC1` it was -1.18; in that of `CN1C(=O)C2C=CC(C(O)c3c(F)cccc3Cl)N(Nc3ccccc3)C2C1=O` (stereo not drawn), 0.928.

`COC(=O)[C@@]1(Cc2ccccc2)[C@H]2c3cc(C(=O)N4CCCC4)[nH]c3C[C@H]2CN1C(=O)c1ccccc1`: the z-score was 0.283.

With `NCCCCCCNC(=O)[C@H]1C[C@H]2C(=O)N[C@@H](Cc3ccccc3)C(=O)N2[C@H]1c1ccc(O)cc1`, the z-score was -1.24. Same read-out and setting: next, `C[N+](C)(C)CCCC[C@@H]1NC(=O)[C@@H]2C[C@H](C(=O)O)[C@H](c3ccc(O)cc3)N2C1=O`: 0.563; `C=C(CCCC)C(=O)CC[C@@H](OC(=O)c1cccnc1)c1ccccc1OCCO`: 1.04; `O=C1O[C@@H](c2ccccc2)[C@@H](c2ccccc2)N2[C@@H](c3ccccc3OCCO)[C@]3(C(=O)Nc4ccccc43)[C@@H](C(=O)NC[C@H](O)c3ccccc3)[C@H]12`: 4.03. Still for that read-out and setting: next, `CC(C)(C)OC(=O)CC[C@]1(C(=O)O)N=C(c2ccc(OCCCO)cc2)O[C@H]1c1ccccc1`: -0.72; `C=C(/C=C/CNS(=O)(=O)c1ccc(C)cc1)[C@H](O)[C@H]1CCCN1S(=O)(=O)c1ccccc1[N+](=O)[O-]`: -1.17.

`CCOC(=O)C1=CC[C@@H](c2ccccc2C(F)(F)F)N(S(=O)(=O)c2ccc(C)cc2)C1`: the z-score was -0.596. On the same count and under the same terms, next, `CN(C)CCCN1C(=O)[C@@]2(c3ccc([N+](=O)[O-])cc3)CC(=O)N(CC34CC5CC(CC(C5)C3)C4)[C@@H]2c2ccc(CO)cc21`: -0.598; `CN1C2C=C(CCCO)C(C3C(=O)N(C(N)=O)C(=O)C32)C1c1cccs1` (stereo not drawn): -0.23. Same read-out and setting: next, `CCOC(=O)C1=CC[C@@H](c2ccc([N+](=O)[O-])cc2)N(S(=O)(=O)c2ccc(C)cc2)[C@H]1c1ccccc1`: 0.147.
